Data taken from PubChem BioAssay (EPA / NIEHS).
Inconclusive results are not listed. Calls of active or inactive are those of the source. How the source made its calls, unless noted: active means hit-call score of the fitted dose curve at least 0.9, where 1 is the maximum; inactive means score below 0.9.

Tests used:
[1] = target: Retinoic acid receptor RXR-alpha (Homo sapiens) (UniProt P19793); assay: ATG_RXRa_TRANS: Attagene TRANS-FACTORIAL HepG2 Assay for human Retinoid X Receptor alpha (RXRa) (AID 2283012; active means hit-call score of the fitted dose curve at least 0.9, where 1 is the maximum)
Retinoic acid receptor RXR-alpha (Homo sapiens), sequence (P19793 whole entry, looked up, the tested form may be a part): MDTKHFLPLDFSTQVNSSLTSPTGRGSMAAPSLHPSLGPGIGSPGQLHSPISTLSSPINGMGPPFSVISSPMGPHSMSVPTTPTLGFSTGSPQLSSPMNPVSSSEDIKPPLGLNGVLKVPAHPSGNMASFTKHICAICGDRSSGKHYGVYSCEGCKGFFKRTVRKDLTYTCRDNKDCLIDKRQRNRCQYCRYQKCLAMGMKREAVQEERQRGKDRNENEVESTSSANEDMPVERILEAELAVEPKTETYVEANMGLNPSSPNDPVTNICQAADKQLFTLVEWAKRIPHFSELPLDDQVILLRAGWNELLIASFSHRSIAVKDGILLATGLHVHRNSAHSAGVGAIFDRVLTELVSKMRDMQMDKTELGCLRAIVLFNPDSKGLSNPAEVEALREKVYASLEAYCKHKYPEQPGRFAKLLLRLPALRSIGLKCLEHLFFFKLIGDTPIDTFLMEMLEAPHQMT
How it was run: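 Measures exogenous chimeric NR-GAL4 activity in transfected HepG2 liver cells after 24 h of dosing. Induced reporter mRNA was detected by RT-PCR with capillary electrophoresis, and gain of signal was analysed against DMSO.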

[2] = target: human Retinoid X Receptor beta (RXRb), RXRB (gene 6257) (UniProt P28702); assay: ATG_RXRb_TRANS: Attagene TRANS-FACTORIAL HepG2 Assay for human Retinoid X Receptor beta (RXRb) (AID 2283013; active means hit-call score of the fitted dose curve at least 0.9, where 1 is the maximum)
human Retinoid X Receptor beta (RXRb), RXRB (gene 6257), sequence (P28702 whole entry, looked up, the tested form may be a part): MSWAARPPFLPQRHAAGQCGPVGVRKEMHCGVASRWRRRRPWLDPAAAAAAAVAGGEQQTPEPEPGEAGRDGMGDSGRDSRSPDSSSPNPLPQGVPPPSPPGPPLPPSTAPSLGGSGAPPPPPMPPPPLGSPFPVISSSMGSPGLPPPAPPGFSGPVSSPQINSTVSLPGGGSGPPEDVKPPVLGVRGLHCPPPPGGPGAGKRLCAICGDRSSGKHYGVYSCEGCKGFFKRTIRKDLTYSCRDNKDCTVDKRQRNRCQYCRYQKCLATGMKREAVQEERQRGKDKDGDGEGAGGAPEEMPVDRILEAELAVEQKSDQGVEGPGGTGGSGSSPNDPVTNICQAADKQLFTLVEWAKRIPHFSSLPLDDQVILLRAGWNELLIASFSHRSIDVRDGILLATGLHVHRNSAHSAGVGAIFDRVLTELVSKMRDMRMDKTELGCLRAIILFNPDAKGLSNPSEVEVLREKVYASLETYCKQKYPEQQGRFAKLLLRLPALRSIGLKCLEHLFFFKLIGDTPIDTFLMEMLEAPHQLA
How it was run: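 Chimeric receptor-Gal4 activity was assessed in transiently transfected human HepG2 cells after 24 h exposure. Transcripts from GAL4-UAS reporters were quantified by fluorescent RT-PCR and capillary electrophoresis, with DMSO as negative control and baseline.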

[3] = target: human Thyroid Receptor alpha (THRa1), THRA (gene 7067) (UniProt P10827); assay: ATG_THRa1_TRANS: Attagene TRANS-FACTORIAL HepG2 Assay for human Thyroid Receptor alpha (THRa1) (AID 2283014; active means hit-call score of the fitted dose curve at least 0.9, where 1 is the maximum)
human Thyroid Receptor alpha (THRa1), THRA (gene 7067), sequence (P10827 whole entry, looked up, the tested form may be a part): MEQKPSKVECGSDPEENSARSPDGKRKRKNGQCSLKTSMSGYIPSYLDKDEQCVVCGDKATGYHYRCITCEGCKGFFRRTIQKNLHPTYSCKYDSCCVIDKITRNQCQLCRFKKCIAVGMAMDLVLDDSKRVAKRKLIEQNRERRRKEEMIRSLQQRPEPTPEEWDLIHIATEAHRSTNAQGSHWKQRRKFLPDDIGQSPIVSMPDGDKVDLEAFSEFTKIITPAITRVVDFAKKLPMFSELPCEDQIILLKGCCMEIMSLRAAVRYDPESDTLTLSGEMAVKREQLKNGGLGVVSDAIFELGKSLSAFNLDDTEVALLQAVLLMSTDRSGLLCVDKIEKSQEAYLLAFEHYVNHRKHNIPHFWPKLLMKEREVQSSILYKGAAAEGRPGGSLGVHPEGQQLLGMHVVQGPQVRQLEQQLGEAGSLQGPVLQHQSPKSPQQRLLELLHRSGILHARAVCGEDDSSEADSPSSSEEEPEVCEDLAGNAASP
How it was run: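 Reporter transcript induction, read by capillary electrophoresis of 6-FAM-labelled RT-PCR products, reflects activity of a transfected THRa1-Gal4 fusion in HepG2 liver cells. Cells were dosed for 24 h; activity was fitted in the positive direction against DMSO.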

[4] = read-out: E-selectin (Homo sapiens) (UniProt P16581); assay: BSK_3C_Eselectin: BioMAP Diversity Plus: 3C Assay for Eselectin Biomarker Activity (AID 2283015); conditions: primary human endothelial cells (HUVEC); actives raise or lower the signal
How it was run: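 ELISA read-out of E-selectin on endothelial monolayers after 24 h chemical treatment. Human umbilical vein primary cells served as the system, with DMSO defining baseline activity for bidirectional fitting.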

[5] = read-out: Interleukin-1 alpha (IL1a), IL1A (gene 3552); assay: BSK_BE3C_IL1a: BioMAP Diversity Plus: BE3C Assay for Interleukin-1 alpha (IL1a) Biomarker Activity (AID 2283016); conditions: primary human bronchial epithelial cells; actives raise or lower the signal
How it was run: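 Signal from IL-1a ELISA, taken 24 h after chemical dosing of human bronchial epithelial cells, is compared with DMSO as baseline using bidirectional curve fitting.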

[6] = read-out: Monocyte Chemoattractant Protein-1 (MCP1), CCL2 (gene 6347); assay: BSK_3C_MCP1: BioMAP Diversity Plus: 3C Assay for Monocyte Chemoattractant Protein-1 (MCP1) Biomarker Activity (AID 2283017); conditions: primary human endothelial cells (HUVEC); actives raise or lower the signal
How it was run: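 ELISA read-out of MCP-1 from human umbilical vein endothelial cell cultures harvested 24 h post-dosing. Gain or loss of signal was fitted relative to DMSO.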

[7] = read-out: Human Leukocyte Antigen - DR isotype (HLADR), HLA-DRA (gene 3122); assay: BSK_3C_HLADR: BioMAP Diversity Plus: 3C Assay for Human Leukocyte Antigen - DR isotype (HLADR) Biomarker Activity (AID 2283019); conditions: primary human endothelial cells (HUVEC); actives raise or lower the signal
How it was run: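 ELISA readout of surface HLA-DR on human umbilical vein endothelium, taken 24 h after chemical treatment. Gain- and loss-of-signal were both fitted relative to DMSO.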

[8] = read-out: Interleukin-8 (IL8), CXCL8 (gene 3576); assay: BSK_3C_IL8: BioMAP Diversity Plus: 3C Assay for Interleukin-8 (IL8) Biomarker Activity (AID 2283020); conditions: primary human endothelial cells (HUVEC); actives raise or lower the signal
How it was run: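 Endothelial primary cells of human umbilical vein origin are dosed with chemical; after 24 h the IL-8 biomarker is measured by ELISA, and concentration–response is fitted in both directions versus DMSO.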

[9] = read-out: Monokine induced gamma interferon (MIG), CXCL9 (gene 4283); assay: BSK_3C_MIG: BioMAP Diversity Plus: 3C Assay for Monokine induced gamma interferon (MIG) Biomarker Activity (AID 2283021); conditions: primary human endothelial cells (HUVEC); actives raise or lower the signal;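 on AC50: MIG protein level measured by immunoassay in the treated endothelial cultures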
How it was run: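 Endothelial primary cells (human umbilical vein) are dosed with test chemical in the 3C system. MIG levels are measured by ELISA at 24 h and fitted in both directions relative to DMSO.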

[10] = target: human Vitamin D Receptor (VDR), VDR (gene 7421) (UniProt P11473); assay: ATG_VDR_TRANS: Attagene TRANS-FACTORIAL HepG2 Assay for human Vitamin D Receptor (VDR) (AID 2283022; active means hit-call score of the fitted dose curve at least 0.9, where 1 is the maximum)
human Vitamin D Receptor (VDR), VDR (gene 7421), sequence (P11473 whole entry, looked up, the tested form may be a part): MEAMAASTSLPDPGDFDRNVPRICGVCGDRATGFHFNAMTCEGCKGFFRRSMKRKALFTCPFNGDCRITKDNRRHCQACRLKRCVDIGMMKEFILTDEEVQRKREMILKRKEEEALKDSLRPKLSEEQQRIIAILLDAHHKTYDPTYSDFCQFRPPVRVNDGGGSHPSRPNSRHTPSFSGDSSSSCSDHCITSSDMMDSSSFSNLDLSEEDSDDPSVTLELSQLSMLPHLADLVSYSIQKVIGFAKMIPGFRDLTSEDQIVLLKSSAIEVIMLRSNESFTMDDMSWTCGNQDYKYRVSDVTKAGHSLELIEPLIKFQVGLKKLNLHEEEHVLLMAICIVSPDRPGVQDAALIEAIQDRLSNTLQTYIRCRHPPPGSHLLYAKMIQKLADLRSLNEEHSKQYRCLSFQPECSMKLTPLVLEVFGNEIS
How it was run: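 Steps: transfect HepG2 with GAL4-UAS-driven reporter constructs; dose compounds 24 h; isolate RNA, reverse-transcribe, PCR-amplify with 6-FAM-labelled primer extension and HpaI digestion; quantify fragments by capillary electrophoresis relative to DMSO.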

[11] = BSK_3C_SRB: Viability Assessment in the BioMAP Diversity Plus: 3C Assay (AID 2283023); conditions: primary human endothelial cells (HUVEC);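 further: fitted both ways against DMSO so a hit may be signal rise or drop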
How it was run: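 Absorbance at 560 nm of sulforhodamine B-stained (0.1%) total protein served as a cytotoxicity readout in human umbilical vein endothelial cells, 24 h after chemical treatment. Signal was fitted bidirectionally relative to DMSO.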

[12] = read-out: Matrix Metallopeptidase 1 (MMP1), MMP1 (gene 4312); assay: BSK_BE3C_MMP1: BioMAP Diversity Plus: BE3C Assay for Matrix Metallopeptidase 1 (MMP1) Biomarker Activity (AID 2283024); conditions: primary human bronchial epithelial cells; actives raise or lower the signal
How it was run: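 MMP1 signal, measured by ELISA after a 24 h chemical exposure of human primary bronchial epithelial cells, is analysed with bidirectional fitting using DMSO as negative control.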

[13] = BSK_3C_Vis: BioMAP Diversity Plus: 3C Assay for Morphology Visualization (AID 2283025); conditions: primary human endothelial cells (HUVEC);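 further: fitted both ways so gain or loss versus DMSO counts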
How it was run: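 Morphology read by light microscopy serves as a background control for the multiplexed 3C assay in human umbilical vein endothelial cells, taken 24 h after dosing, with DMSO as the negative control and bidirectional curve fitting.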

[14] = read-out: Pselectin, SELP (gene 6403); assay: BSK_4H_Pselectin: BioMAP Diversity Plus: 4H Assay for Pselectin Biomarker Activity (AID 2283026); conditions: primary human endothelial cells (HUVEC); actives raise or lower the signal
How it was run: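 Endothelial primary cells (human umbilical vein) are dosed, incubated 24 h, and assayed for surface P-selectin by ELISA; responses in either direction are fitted relative to the DMSO negative control.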

[15] = BSK_4H_SRB: Viability Assessment in the BioMAP Diversity Plus: 4H Assay (AID 2283027); conditions: primary human endothelial cells (HUVEC);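 further: cells exposed to compound for 24 h before staining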;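 on AC50: curves fitted both ways versus DMSO so AC50 may be loss or gain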
How it was run: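 Cytotoxicity read-out in primary human endothelial cells: after 24 h compound exposure, cells were TCA-fixed (10%), stained with 0.1% SRB and absorbance taken at 560 nm. Values fitted in both directions relative to DMSO.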

[16] = BSK_BE3C_SRB: Viability Assessment in the BioMAP Diversity Plus: BE3C Assay (AID 2283028); conditions: primary human bronchial epithelial cells;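 on AC50: fitted both ways so AC50 may mark signal gain or loss versus DMSO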
How it was run: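 Cells (human bronchial epithelial, primary) are treated with chemicals, and after 24 h the parallel cultures are fixed in 10% TCA. These are then stained with 0.1% SRB and read at 560 nm. Gain or loss of signal is fitted relative to DMSO.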

[17] = read-out: Thrombomodulin, THBD (gene 7056); assay: BSK_3C_Thrombomodulin: BioMAP Diversity Plus: 3C Assay for Thrombomodulin Biomarker Activity (AID 2283029); conditions: primary human endothelial cells (HUVEC); actives raise or lower the signal
How it was run: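 Endothelial cells from umbilical vein are dosed with test chemical and incubated 24 h. Thrombomodulin is then quantified by ELISA, with DMSO serving as negative control and activity baseline.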

[18] = target: human RAR-related Orphan Receptor gamma (RORg), RORC (gene 6097) (UniProt P51449); assay: ATG_RORg_TRANS: Attagene TRANS-FACTORIAL HepG2 Assay for human RAR-related Orphan Receptor gamma (RORg) (AID 2283011; active means hit-call score of the fitted dose curve at least 0.9, where 1 is the maximum)
human RAR-related Orphan Receptor gamma (RORg), RORC (gene 6097), sequence (P51449 whole entry, looked up, the tested form may be a part): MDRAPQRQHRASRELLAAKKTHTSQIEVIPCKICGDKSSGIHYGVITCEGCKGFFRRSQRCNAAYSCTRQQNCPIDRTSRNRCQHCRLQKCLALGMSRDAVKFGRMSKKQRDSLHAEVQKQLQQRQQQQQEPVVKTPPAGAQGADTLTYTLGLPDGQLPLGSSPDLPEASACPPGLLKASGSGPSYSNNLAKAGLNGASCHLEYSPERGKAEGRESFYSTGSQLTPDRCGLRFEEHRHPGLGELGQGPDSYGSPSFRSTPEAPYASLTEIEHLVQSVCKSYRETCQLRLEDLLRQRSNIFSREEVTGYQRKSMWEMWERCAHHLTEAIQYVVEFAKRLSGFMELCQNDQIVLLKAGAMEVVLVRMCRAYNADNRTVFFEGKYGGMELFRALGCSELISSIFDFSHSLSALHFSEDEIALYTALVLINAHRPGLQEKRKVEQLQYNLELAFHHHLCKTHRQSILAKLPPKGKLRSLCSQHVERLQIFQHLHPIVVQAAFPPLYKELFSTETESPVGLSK
How it was run: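 First, HepG2 liver cells were transfected with GAL4-UAS-driven reporter constructs and the RORg-Gal4 fusion. Next, they were treated with chemical for 24 h. Finally, reporter mRNA was quantified by RT-PCR and capillary electrophoresis, with upward activity fitted against DMSO.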

[19] = read-out: Monocyte Chemoattractant Protein-1 (MCP1), CCL2 (gene 6347); assay: BSK_4H_MCP1: BioMAP Diversity Plus: 4H Assay for Monocyte Chemoattractant Protein-1 (MCP1) Biomarker Activity (AID 2283018); conditions: primary human endothelial cells (HUVEC); actives raise or lower the signal
How it was run: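 Endothelial cells from umbilical vein were treated with test chemical, then after 24 h MCP-1 levels were quantified by ELISA; endpoint values came from bidirectional fitting with DMSO as baseline of activity.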

Measured: AC50

E-selectin (Homo sapiens), sequence (P16581 whole entry, looked up): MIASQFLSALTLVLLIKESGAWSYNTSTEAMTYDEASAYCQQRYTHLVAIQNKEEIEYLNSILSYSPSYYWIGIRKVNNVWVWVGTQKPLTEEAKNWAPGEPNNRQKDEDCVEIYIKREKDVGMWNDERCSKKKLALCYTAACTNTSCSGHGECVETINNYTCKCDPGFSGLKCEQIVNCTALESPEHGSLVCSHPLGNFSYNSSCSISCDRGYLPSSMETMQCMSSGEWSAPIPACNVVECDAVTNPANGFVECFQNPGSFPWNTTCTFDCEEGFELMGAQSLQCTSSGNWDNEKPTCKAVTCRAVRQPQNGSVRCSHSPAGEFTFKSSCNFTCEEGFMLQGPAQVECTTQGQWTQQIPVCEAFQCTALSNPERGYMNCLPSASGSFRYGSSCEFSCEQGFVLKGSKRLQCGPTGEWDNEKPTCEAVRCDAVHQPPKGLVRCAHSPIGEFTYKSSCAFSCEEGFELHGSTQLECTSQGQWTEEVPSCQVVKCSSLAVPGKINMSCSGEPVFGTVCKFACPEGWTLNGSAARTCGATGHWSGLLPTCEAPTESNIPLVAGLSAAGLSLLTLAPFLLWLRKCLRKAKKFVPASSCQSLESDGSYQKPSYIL

CC1=NNC(=O)N(/N=C/c2cccnc2)C1
inactive: [1] | [2] | [3] | [4] | [5] | [6] | [7] | [8] | [9] | [10] | [11] | [12] | [13] | [14] | [15] | [16] | [17]

CCCCN(CC)c1c([N+](=O)[O-])cc(C(F)(F)F)cc1[N+](=O)[O-]
active: [7] 20 µM | [11] 16.4 µM | [13] 39 µM
inactive: [1] | [4] | [5] | [6] | [8] | [9] | [10] | [12] | [14] | [15] | [16] | [17]

CCNc1nc(Cl)nc(NC(C)(C)C#N)n1
inactive: [18] | [1] | [2] | [4] | [5] | [6] | [7] | [8] | [9] | [11] | [12] | [13] | [14] | [15] | [16] | [17]

CCC(CC)Nc1c([N+](=O)[O-])cc(C)c(C)c1[N+](=O)[O-]
active: [4] 31.2 µM | [6] 36.6 µM | [19] 22.4 µM | [7] 36.2 µM | [8] 23.8 µM | [11] 16.7 µM | [12] 20 µM | [13] 13.7 µM | [14] 28.5 µM | [15] 35.6 µM | [16] 20 µM | [17] 15.5 µM
inactive: [18] | [1] | [2] | [5] | [9] | [10]

CC(C)N(C(=O)SCC(Cl)=C(Cl)Cl)C(C)C
active: [4] 30.7 µM | [6] 31.1 µM | [7] 32.9 µM | [8] 30.2 µM | [9] 38.3 µM | [11] 29.8 µM | [13] 37.2 µM | [14] 31.5 µM | [15] 33.4 µM
inactive: [1] | [2] | [3] | [5] | [12] | [16] | [17]

CCc1cnc(C2=NC(C)(C(C)C)C(=O)N2)c(C(=O)O)c1 (centres undefined)
inactive: [18] | [4] | [5] | [6] | [7] | [8] | [9] | [10] | [11] | [12] | [13] | [14] | [15] | [16] | [17]

CC(Oc1cccc(Cl)c1)C(=O)O (centres undefined)
inactive: [18] | [4] | [5] | [6] | [19] | [7] | [8] | [9] | [11] | [12] | [13] | [14] | [15] | [16] | [17]

C#CCC1=C(C)C(OC(=O)C2C(C=C(C)C)C2(C)C)CC1=O (centres undefined)
inactive: [1] | [2] | [5] | [9] | [10] | [12] | [13] | [17]
active: [4] 36 µM | [6] 32.2 µM | [7] 20 µM | [8] 30.7 µM | [11] 28.5 µM | [14] 31.6 µM | [15] 33.8 µM | [16] 18 µM

FC(F)C(F)(F)OCC(Cn1cncn1)c1ccc(Cl)cc1Cl (centres undefined)
active: [7] 26.9 µM | [11] 20 µM | [13] 39 µM | [14] 33.7 µM
inactive: [1] | [3] | [4] | [5] | [6] | [8] | [9] | [12] | [15] | [16] | [17]

COc1cc(OC)nc(Sc2cccc(Cl)c2C(=O)O)n1
inactive: [18] | [2] | [3] | [4] | [5] | [6] | [19] | [7] | [8] | [9] | [10] | [11] | [12] | [13] | [14] | [15] | [16] | [17]

CCOP(=S)(OCC)SCCSCC
active: [13] 9.8 µM
inactive: [1] | [2] | [3] | [4] | [5] | [6] | [19] | [7] | [8] | [9] | [11] | [12] | [14] | [15] | [16] | [17]

CC1(C(=O)Nc2ccc(O)c(Cl)c2Cl)CCCCC1
active: [16] 17.8 µM
inactive: [18] | [1] | [4] | [5] | [6] | [7] | [8] | [9] | [10] | [11] | [12] | [13] | [14] | [15] | [17]

CSc1nc(NC(C)C)nc(NC(C)C)n1
active: [11] 14 µM
inactive: [18] | [1] | [2] | [4] | [5] | [6] | [19] | [7] | [8] | [9] | [10] | [12] | [13] | [14] | [15] | [16] | [17]

CCCOCC(=Nc1ccc(Cl)cc1C(F)(F)F)n1ccnc1
active: [4] 30.2 µM | [5] 33.5 µM | [6] 30.2 µM | [19] 24.9 µM | [7] 26.8 µM | [8] 33.7 µM | [9] 35.1 µM | [11] 31 µM | [12] 34 µM | [13] 20 µM | [14] 29.8 µM | [15] 29 µM | [16] 20 µM | [17] 35 µM
inactive: [1] | [2]

CCCCSP(=O)(SCCCC)SCCCC
inactive: [1] | [2] | [5] | [9] | [10] | [12] | [14]
active: [4] 28.1 µM | [6] 26 µM | [7] 27.7 µM | [8] 31.9 µM | [11] 27.9 µM | [13] 13.7 µM | [15] 20 µM | [16] 14.7 µM | [17] 5.35 µM
